According to PubChem BioAssay (NCATS):
Inconclusive results are not listed. Activity calls are given as the source filed them. Unless noted, the call rests on the fitted dose curve; in most records, active means well fitted curve in the direction sought with a large enough effect; inconclusive means small, poorly fitted or top-dose-only effect, or another doubt; inactive means no such curve, though single readings can be large; an effect the other way counts as inactive or inconclusive.

Tests used:
[1] = target: Cytochrome P450 2C19 (Homo sapiens) (UniProt P33261); experiment: qHTS Assay for Inhibitors and Substrates of Cytochrome P450 2C19 (AID 899); further: on the % scale 0 is the no-effect control and ±100 the full control effect; nearly all actives have a fitted effect of over 60% in size
Chain of Cytochrome P450 2C19 (Homo sapiens) (P33261 whole entry, looked up): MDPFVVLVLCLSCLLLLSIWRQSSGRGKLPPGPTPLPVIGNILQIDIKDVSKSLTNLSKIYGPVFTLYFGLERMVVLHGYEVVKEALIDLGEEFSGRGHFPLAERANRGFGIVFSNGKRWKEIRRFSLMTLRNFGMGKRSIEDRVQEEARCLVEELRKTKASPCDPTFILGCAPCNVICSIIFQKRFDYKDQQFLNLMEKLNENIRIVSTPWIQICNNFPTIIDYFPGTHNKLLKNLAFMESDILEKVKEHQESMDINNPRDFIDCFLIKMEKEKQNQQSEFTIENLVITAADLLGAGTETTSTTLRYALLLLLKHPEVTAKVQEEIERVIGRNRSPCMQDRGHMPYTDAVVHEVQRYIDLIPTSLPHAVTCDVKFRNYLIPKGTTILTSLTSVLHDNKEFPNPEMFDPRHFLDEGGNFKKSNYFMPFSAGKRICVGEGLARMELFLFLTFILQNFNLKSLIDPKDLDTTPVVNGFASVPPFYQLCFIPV
Summary of the method: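 Luminescent read-out of luciferin formed from Luciferin-H EGE (10uM, equal to KM). Enzyme 5nM in 50mM KPO4; compound added, 10 min at 37C, then NADPH regenerating system for 60 min at 37C. Full inhibition defined by 57uM ketoconazole.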

[2] = Cell Viability - LYMP2-001 (AID 921);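 further: series mostly up to about 92 µM; 0% = DMSO only and full inhibition = tetraoctylammonium bromide control wells; nearly all actives have a fitted effect of over 70% in size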
Summary of the method: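 Steps: seed 2500 lymphoblastoid cells/well; 5 hr, 37 C; add compound; 24 hr, 37 C; CellTiter-Glo reagent, 30 min room temperature; read luminescence. Concentration-response modeled by Hill equation for AC50.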

[3] = MultiTox-Fluor Cytotoxicity Assay - LYMP1-001 - Dead Cells (AID 946);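 further: 0% = DMSO and 100% = tetraoctylammonium bromide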
Summary of the method: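 AC50 from Hill fit of concentration-response; data normalized to DMSO (basal) and 15 uM tetraoctylammonium bromide (100%). LYMP1-001 lymphoblastoid cells, 2500/well, 16 hr compound at 37 C; dead-cell protease fluorescence, Ex/Em 485/520.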

[4] = MultiTox-Fluor Cytotoxicity Assay - LYMP1-001 - Live Cells (AID 947);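 further: 0% = DMSO only and full inhibition = tetraoctylammonium bromide control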
[5] = Cell Viability - LYMP1-002 - Assay at 16 hr (AID 948);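 further: 0% = DMSO alone and full effect = 92 µM tetraoctylammonium bromide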
Summary of the method: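 Seed 2500 LYMP1-002 cells per well in complete medium and hold 5 hr at 37 C. Add compound across a concentration series and incubate 16 hr at 37 C. Add CellTiter-Glo, wait 30 min at room temperature, read luminescence.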

[6] = MultiTox-Fluor Cytotoxicity Assay - LYMP1-002 - Live Cells (AID 955);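 further: cells exposed to compound for 16 hours; on the % scale 0 is the no-effect control and ±100 the full control effect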
Summary of the method: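 After 16 h compound exposure at 37 C, live LYMP1-002 lymphoblastoid cells (2500/well) were quantified by cleavage of cell-permeant GF-AFC substrate, read at 405/510 nm after 60 min. Concentration-response fitted with Hill equation for AC50.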

[7] = MultiTox-Fluor Cytotoxicity Assay - LYMP1-002 - Dead Cells (AID 960);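 further: 0% = DMSO and 100% = tetraoctylammonium bromide; nearly all actives have a fitted effect of over 60% in size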
Summary of the method: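 Dead-cell fluorescence (Ex/Em 485/520) after 16 h compound exposure at 37 C of LYMP1-002 lymphoblastoid cells in complete medium; AC50 by Hill equation, with data scaled between DMSO and 15 uM tetraoctylammonium bromide.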

[8] = MultiTox-Fluor Cytotoxicity Assay - LYMP1-003 - Dead Cells (AID 961);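 further: 0% = DMSO and 100% = tetraoctylammonium bromide; nearly all actives have a fitted effect of over 70% in size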
Summary of the method: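 Human lymphoblastoid LYMP1-003 cells (2500/well) were treated with compounds for 16 hr at 37 C in complete medium. Dead-cell protease release was read by bis-AAF-R110 fluorescence (Ex/Em 485/520). AC50 came from Hill fits, normalized to DMSO and 15 uM tetraoctylammonium bromide.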

[9] = MultiTox-Fluor Cytotoxicity Assay - LYMP1-003 - Live Cells (AID 962);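 further: cells exposed to compound for 16 hours at 37 °C; 0% = DMSO only and full loss = 92 µM tetraoctylammonium bromide; cytotoxic hits lower the live-cell protease signal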
Summary of the method: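 Live-cell protease activity (GF-AFC substrate, 405/510 nm, 60 min at room temperature) after 16 h, 37 C compound exposure of human lymphoblastoid LYMP1-003 cells; concentration-response fitted to the Hill equation for AC50.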

[10] = Cell Viability - LYMP1-003 - Assay at 24 hr (AID 963);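 further: plate controls were DMSO only for no effect and tetraoctylammonium bromide positive control for full effect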
Summary of the method: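 Concentration-response qHTS: ATP loss measured by CellTiter-Glo luminescence after 24 h compound exposure at 37 C. Cells were LYMP1-003 human lymphoblastoid, 2500 per well. AC50 derived via standard Hill equation modeling.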

[11] = Cell Viability - LYMP1-003 - Assay at 40 hr (AID 964); further: series mostly up to about 92 µM; on the % scale 0 is the no-effect control and ±100 the full control effect; nearly all actives have a fitted effect of over 60% in size
Summary of the method: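 Viability is taken as cellular ATP, read by CellTiter-Glo luminescence after 40 h of compound exposure at 37 C. Cells: human lymphoblastoid line LYMP1-003 at 2500/well; AC50 values derived by Hill-equation fitting of concentration-response data.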

[12] = Cell Viability - LYMP2-003 (AID 965);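 further: cells exposed to compounds for 24 h before reading; 0% = DMSO only and full effect = 92 µM tetraoctylammonium bromide; nearly all actives have a fitted effect of over 50% in size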
Summary of the method: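 Seed 2500 lymphoblastoid cells/well; incubate 5 hr, 37 C; add compounds; incubate 24 hr, 37 C; add CellTiter-Glo, 30 min RT; read luminescence. AC50 from Hill fit.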

[13] = target: Pyruvate kinase (Leishmania mexicana) (UniProt Q27686); experiment: qHTS Validation Assay for Inhibitors of Leishmania Mexicana Pyruvate Kinase (AID 945);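 further: 0% = DMSO only neutral control wells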
Chain of Pyruvate kinase (Leishmania mexicana) (Q27686 2-499 E452W): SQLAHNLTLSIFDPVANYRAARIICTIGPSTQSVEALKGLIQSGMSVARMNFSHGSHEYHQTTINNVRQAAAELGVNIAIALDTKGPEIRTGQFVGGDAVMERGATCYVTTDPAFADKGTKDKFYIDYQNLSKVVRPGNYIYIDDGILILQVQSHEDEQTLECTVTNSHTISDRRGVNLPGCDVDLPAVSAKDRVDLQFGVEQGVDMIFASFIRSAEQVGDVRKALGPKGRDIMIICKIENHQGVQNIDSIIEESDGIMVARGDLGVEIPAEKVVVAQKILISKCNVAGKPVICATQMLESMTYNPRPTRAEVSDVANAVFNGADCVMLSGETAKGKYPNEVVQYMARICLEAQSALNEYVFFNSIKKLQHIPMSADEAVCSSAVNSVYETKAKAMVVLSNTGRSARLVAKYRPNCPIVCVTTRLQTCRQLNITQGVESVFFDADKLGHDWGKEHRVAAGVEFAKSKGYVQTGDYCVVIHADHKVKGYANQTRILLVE
Summary of the method: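 Pyruvate kinase activity of E451W LmPYK (0.2 nM) was followed as ATP output after 1 h at room temperature with 0.5 mM PEP and 0.1 mM ADP, detected by PKLight luminescence.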

[14] = target: Pyruvate kinase PKM (Homo sapiens) (UniProt P14618); experiment: qHTS Assay for Activators of Human Muscle Pyruvate Kinase (AID 954; active means well fitted curve in the direction sought with a large enough effect, not every such curve was filed as active;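 further: 0% = uninhibited enzyme and -100% = no enzyme or full thiadiazolimine inhibition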)
Chain of Pyruvate kinase PKM (Homo sapiens) (P14618 whole entry, looked up): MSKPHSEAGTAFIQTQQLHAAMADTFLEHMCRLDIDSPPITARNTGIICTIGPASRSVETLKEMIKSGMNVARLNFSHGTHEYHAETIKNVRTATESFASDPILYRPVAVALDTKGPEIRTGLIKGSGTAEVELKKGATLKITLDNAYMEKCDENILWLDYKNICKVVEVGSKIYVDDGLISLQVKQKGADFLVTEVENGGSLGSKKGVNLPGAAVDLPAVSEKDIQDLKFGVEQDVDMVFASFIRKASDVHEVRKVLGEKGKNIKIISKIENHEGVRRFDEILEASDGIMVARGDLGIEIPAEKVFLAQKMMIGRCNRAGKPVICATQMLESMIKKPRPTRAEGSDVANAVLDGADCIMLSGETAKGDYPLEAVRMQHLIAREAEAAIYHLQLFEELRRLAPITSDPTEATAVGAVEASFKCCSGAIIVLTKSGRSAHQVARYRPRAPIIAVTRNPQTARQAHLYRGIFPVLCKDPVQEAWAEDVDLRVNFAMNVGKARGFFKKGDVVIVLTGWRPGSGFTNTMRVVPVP
Summary of the method: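 A coupled luminescent readout tracked ATP made from ADP by purified PKM2. Final conditions included 0.1 nM enzyme, PEP and ADP at 0.5 and 0.1 mM, pH 7.2 imidazole buffer with BSA, and a one-hour room-temperature reaction.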

[15] = qHTS Assay for Identification of Small Molecule Agonists for Thrombopoietin (TPO) Signaling Pathway (AID 917); further: on the % scale 0 is the no-effect control and ±100 the full control effect
Summary of the method: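 Cell-based luciferase reporter screen. Mouse Ba/F3 line stably expressing human TPO receptor; IL-3 removed overnight before plating. Co-treatment with compound and EC50 TPO (26 pM), 24 hrs at 37 C, then luminescence.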

[16] = target: Muscarinic acetylcholine receptor M1 (Rattus norvegicus) (UniProt P08482); experiment: qHTS Assay for Antagonists of Acetylcholine Muscarinic M1 Receptor: Kinetic Measurement of Intracellular Calcium Response (AID 943);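 further: Fluo-4 calcium signal as peak divided by basal fluorescence over 4 min; series mostly up to about 35 µM; nearly all actives have a fitted effect of over 75% in size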
Chain of Muscarinic acetylcholine receptor M1 (Rattus norvegicus) (P08482 whole entry, looked up): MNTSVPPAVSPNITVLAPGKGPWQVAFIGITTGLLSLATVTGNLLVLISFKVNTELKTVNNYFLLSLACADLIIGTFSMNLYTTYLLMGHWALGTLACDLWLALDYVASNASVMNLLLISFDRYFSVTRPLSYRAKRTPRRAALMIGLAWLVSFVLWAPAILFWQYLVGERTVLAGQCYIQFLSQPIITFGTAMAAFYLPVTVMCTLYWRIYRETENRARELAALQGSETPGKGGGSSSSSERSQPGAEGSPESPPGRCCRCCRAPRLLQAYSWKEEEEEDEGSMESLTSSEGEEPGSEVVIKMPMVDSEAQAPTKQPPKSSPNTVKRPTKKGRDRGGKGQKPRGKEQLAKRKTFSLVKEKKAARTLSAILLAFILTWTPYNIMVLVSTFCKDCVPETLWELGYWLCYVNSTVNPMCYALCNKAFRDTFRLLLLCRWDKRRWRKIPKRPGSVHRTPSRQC
Summary of the method: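 Antagonism measured as reduction of carbachol-evoked (EC80, 100 nM final) calcium flux in rat M1-CHO cells after 10 min compound exposure. Fluo-4 signal read kinetically; ratio of maximal to basal fluorescence.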

[17] = target: Muscarinic acetylcholine receptor M1 (Rattus norvegicus) (UniProt P08482); experiment: qHTS Assay for Antagonists of Acetylcholine Muscarinic M1 Receptor: Measurement of IP-One Response (AID 944); further: nearly all actives have a fitted effect of over 75% in size
Summary of the method: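 IP1 accumulation measured via TR-FRET between d2-IP1 and Eu-cryptate anti-IP1 antibody after carbachol (200 nM, EC80) stimulation for 30 min; rat M1-transfected CHO cells received compound 10 min before agonist.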

[18] = qHTS Assay for Identification of Small Molecule Antagonists for NFkB Signaling Pathway (AID 895; active means well fitted inhibition curve with a large enough effect in the signal ratio, with a control signal flat, not every such curve was filed as active; the % refers to the signal ratio; further: on the % scale 0 is the no-effect control and ±100 the full control effect)
Summary of the method: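 ME-180 NFkB-bla cells (beta-lactamase under NFkB response element), plated overnight, treated with compound then 10 pM TNF alpha (about EC50) for 5 hrs at 37 C. LiveBLAzer FRET read at 460/530 nm emission, 405 nm excitation.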

[19] = Confirmation and Secondary Assay for Modulators of Hemoglobin Beta Chain Splicing at IVS2 654 locus (AID 910);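 further: HeLa cells stably carrying EGFP split by mutant beta-globin IVS2-654 intron; % of control where 0% means no effect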
Summary of the method: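 HeLa cells stably expressing EGFP interrupted by β-globin IVS2-654 intron, seeded overnight in Opti-MEM/2% FCS, then treated 2 days at 37 °C. Restored splicing read as total peak GFP intensity per well by laser scanning cytometry (488 nm excitation, 500–520 nm emission); 500 nM antisense PNA as control.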

[20] = Confirmation and Secondary Assay for Modulators of Hemoglobin Beta Chain Splicing at IVS2 705 locus (AID 930);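 further: HeLa cells stably expressing the EGFP-705 splicing reporter; GFP fluorescence per well restored by corrected splicing of the IVS2-705 intron in EGFP; series mostly up to about 46 µM; % of control where 0% means no effect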
Summary of the method: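 Assay measures total GFP intensity per well in HeLa EGFP-705 cells after 2 days with compound; mis-splicing normally truncates EGFP, so fluorescence indicates corrected splicing.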

Measured: activity, negative = inhibition

COC1=CC(=O)C[C@@H](C)[C@@]12Oc1c(Cl)c(OC)cc(OC)c1C2=O
inactive: [1]

C=Cc1ccccc1
inactive: [2] | [3] | [4] | [5] | [6] | [7] | [8] | [9] | [10] | [11] | [12]

CN[C@H]1CC[C@@H](c2ccc(Cl)c(Cl)c2)c2ccccc21
inactive: [13] | [14]

Cc1ccc(OC[C@H](O)[C@H](C)NC(C)C)c2c1CCC2
inactive: [15] | [16] | [17] | [13] | [14]

CCCCCCCCCC(=O)O
inactive: [2] | [3] | [4] | [5] | [6] | [7] | [8] | [9] | [10] | [11] | [12]

NCCCC(=O)O
inactive: [18] | [1] | [19] | [15] | [20] | [16] | [17] | [13] | [14]

COC(C)=O
inactive: [2] | [3] | [4] | [5] | [6] | [7] | [8] | [9] | [10] | [11] | [12]

C1CNCCN1
inactive: [19] | [20]

CN(C)Cc1ccccc1
inactive: [2] | [3] | [4] | [5] | [6] | [7] | [8] | [9] | [10] | [11] | [12]

O=C(O)c1cc2ccccc2c(Cc2c(O)c(C(=O)O)cc3ccccc23)c1O
inactive: [1] 1.36% [at 11.4 µM]

O=C(O)CC(O)(CC(=O)O)C(=O)O
not listed: [1] | [13] | [14] | [15] | [16] | [17] | [18]
inactive: all other assays above

CCCCCCCCCCCCCCCC(=O)OC/C=C(C)/C=C/C=C(C)/C=C/C1=C(C)CCCC1(C)C
inactive: [19] | [20]
